An excerpt weighted towards active compounds, which were near 5.1% of everything screened.
KCC2 mod: modulates chloride dependent transport by human KCC2 | KCC2 cells, thallium flux FluoZin-2 fluorescence | B-score of Tl+ flux slope (higher = more flux/activation; lower = inhibition) at 10 µM | 190,000 compounds, 2.2% hits;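 active = thallium flux slope and its plate-corrected score both differing from the plate sample mean at a set confidence after two filtering rounds, in either direction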;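 also: slope of fluorescence scaled to starting intensity during 10 to 20 s after thallium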
S1P4 antag: human S1P4 receptor antagonism. O95977. inhibition, % at 4.98 µM. S1P4-expressing cells, antagonist mode, reporter read-out. AID 1510. 220,000 compounds, 0.26% hits; in the data active = inhibition above about 29%;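 also: 0% = wells stimulated with agonist and 100% = vehicle wells without agonist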
S1P3 antag: S1P3 (human) receptor antagonism | CHO S1P3 NFAT-BLA reporter, FRET fluorescence, antagonist mode | inhibition, % at 4.98 µM | AID 485 | 170,000 compounds, 0.27% hits;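 active = inhibition above the plate cutoff, the mean inhibition of test wells on that plate plus 3 SD, cut at about 28% in these data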;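 also: cells challenged with S1P at its EC80 of 0.8 µM; blue over green emission ratio from cleaved BLA substrate after 4 h stimulation; 0% = S1P-stimulated wells and 100% = unstimulated DMSO-only wells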
ROMK primary: human ROMK K+ channel modulation, primary screen. Tet-inducible ROMK, thallium flux fluorescence; actives lie on both sides. 130,000 compounds, 2% hits. AID 1918. B-score at 10 µM;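 active = signal ratio slope over the read window, or its plate-corrected B-score, at least 3 SD from the plate mean, either direction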;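 also: B-score of the F/F0 ratio slope over 7 to 12 s after thallium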
Target sequence (P48048 whole entry, looked up): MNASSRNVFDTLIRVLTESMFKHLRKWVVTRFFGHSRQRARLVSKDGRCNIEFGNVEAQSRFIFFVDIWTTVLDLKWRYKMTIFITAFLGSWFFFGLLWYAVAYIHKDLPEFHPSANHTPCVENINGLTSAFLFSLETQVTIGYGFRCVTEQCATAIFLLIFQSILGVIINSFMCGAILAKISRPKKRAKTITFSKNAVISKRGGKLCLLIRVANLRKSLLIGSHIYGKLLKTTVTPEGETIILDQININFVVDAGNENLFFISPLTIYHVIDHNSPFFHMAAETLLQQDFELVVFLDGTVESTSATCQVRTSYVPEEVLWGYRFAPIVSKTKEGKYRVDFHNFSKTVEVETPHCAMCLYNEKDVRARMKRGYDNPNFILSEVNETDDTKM
RAM network inh: inhibitors of the yeast RAM network; S. cerevisiae dse1pr::URA3 reporter, 5-FOA growth OD615, 2 d; analog-sensitive cbk1-as2 kinase mutant strain; inhibition, % at 50 µM; 190,000 compounds, 1.8% hits; AID 868;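 active = inhibition above a set limit, 3 SD over mean compound inhibition, cut at about 8.4% in these data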;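 also: 0% = DMSO-only wells with no growth and 100% = 10 µM 1-NA-PP1 full growth; inhibition rescues growth on 5-FOA so higher OD means more RAM inhibition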
S1P4 agonist: human S1P4 receptor agonism; S1P4-expressing cell line, agonist reporter assay; 220,000 compounds, 0.35% hits; activation, % at 4.98 µM; AID 1509; in the data active = activation above about 11%;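 also: 0% = DMSO vehicle and 100% = reference agonist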
KCC2 secondary: confirmation of human KCC2 transport modulators | shares compounds with KCC2 mod | HEK293-KCC2, thallium flux, FluoZin2 fluorescence; active compounds read high | normalised thallium flux (F/F0 slope) at 10 µM | 3,700 compounds, 15% hits | AID 1713;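 active = thallium flux slope above the same plate's solvent-only control mean plus 3 SD; inconclusive = the two replicate wells disagree; inactive = no significant difference from solvent-only control wells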
KCC2 bumet counter: bumetanide-insensitive thallium flux in KCC2 cells with ouabain, counter-screen | shares compounds with KCC2 mod | AID 1714 | normalized thallium flux at 10 µM | HEK293-KCC2 + bumetanide/ouabain, thallium flux FluoZin2; active compounds read high | 3,700 compounds, 49% hits;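 active = thallium entry rate above the same plate's blocked-transporter control wells by more than 3 SD; inconclusive = the two repeat wells disagree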;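 also: raw slope of fluorescence over initial fluorescence between 10 and 20 s after thallium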
KCC2 sec2: confirmation of human KCC2 transport modulators. shares compounds with KCC2 mod. HEK293-KCC2, thallium flux FluoZin2 fluorescence; actives lie on both sides; F/F0 rise rate, 10–20 s post-thallium. normalized thallium flux at 10 µM. 3,700 compounds, 23% hits. AID 1715;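 active = thallium flux slope more than 3 SD above or below the plate's solvent-only control mean, mostly below; inconclusive = the two repeat wells disagreed; inactive = no significant shift from solvent-only controls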;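 also: raw slope with 0.1% DMSO as baseline and bumetanide as block control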
HEK counter1: counter-screen for KCC2 modulators: effect in parental HEK293 cells | shares compounds with KCC2 mod | thallium flux FluoZin2, ouabain; baseline-ratio fluorescence slope, 10–20 s after thallium | thallium flux rate (normalised fluorescence) at 10 µM | 3,700 compounds, 46% hits;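 active = thallium flux rate significantly above the same plate's solvent-only control wells, beyond their mean plus 3 SD; inconclusive = the two replicate wells gave conflicting results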
KCC2 ouabain: confirmation of human KCC2 modulators with ouabain; shares compounds with KCC2 mod; HEK293-KCC2, thallium flux FluoZin2 fluorescence; bidirectional: low = inhibitor, high = activator; raw Tl+ flux slope (below DMSO = inhibition, above = activation) at 10 µM; 3,700 compounds, 48% hits;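 active = thallium flux slope beyond 3 SD from same-plate DMSO control mean in most replicates, usually higher, sometimes lower; inconclusive = repeat tests gave conflicting results; inactive = no significant difference from controls in most replicates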;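 also: slope of initial-normalized fluorescence between seconds 10 and 20 after thallium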
HEK counter2: counter-screen for KCC2 modulators: effect in parental HEK293 cells | thallium flux slope at 10 µM | AID 1718 | thallium flux FluoZin-2 fluorescence slope | 3,700 compounds, 33% hits | shares compounds with KCC2 mod;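 active = thallium flux slope above the same plate's solvent-control mean plus 3 SD in both duplicate wells; inconclusive = duplicate wells that disagreed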;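 also: run without ouabain in cells lacking the KCC2 cotransporter; slope of fluorescence scaled to its starting value between 10 and 20 s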
* = called active by the depositor; ? = inconclusive; . = no result given.

SMILES	KCC2 mod	S1P4 antag	S1P3 antag	ROMK primary	RAM network inh	S1P4 agonist	KCC2 secondary	KCC2 bumet counter	KCC2 sec2	HEK counter1	KCC2 ouabain	HEK counter2
COc1cccc(C2C(C(=O)c3ccco3)=C(O)C(=O)N2CCN(C)C)c1OC (stereo unspecified)	-0.059	-13	-9	1	1	0	.	.	.	.	.	.
C/C(=N\O)c1cc(Cl)ccc1O	.	6	-9	.	.	1	.	.	.	.	.	.
N#Cc1cc(-c2ccccc2)nc(Oc2ccccc2)n1	0.044	5	21	-0.087	3	1	.	.	.	.	.	.
CCn1ncc(Br)c1C(=O)Nc1ccc(C(=O)OC(C)C)cc1	5.3*	-3	.	-0.75	2	1	0.0081	0.0066	0.033	0.0074	0.021	0.011
CN(Cc1ccon1)Cc1cn(Cc2ccccc2)nc1-c1ccc2c(c1)OCO2	-2.2	-15	1	-0.021	0	-2	.	.	.	.	.	.
Cc1ccc(SCCN2CCN(CC(C)C)CCC2=O)cc1	0.25	.	.	.	.	.	.	.	.	.	.	.
O=C(C[n+]1ccccc1)c1ccc(-c2ccccc2)cc1	-4.6*	-15	-8	-0.2	1	1	0.015	0.0047	0.022*	0.0078	0.014	0.011
Cc1ccc(-n2cc(CNC(C)Cn3cncn3)c(-c3ccc(F)cc3)n2)cc1 (stereo unspecified)	-0.46	-8	-13	-1.6	-1	0	.	.	.	.	.	.
COc1ccc(CNC(=S)Nc2cc(C)ccc2C)cc1	-1	11	.	-0.44	2	2	.	.	.	.	.	.
CCOC(=O)N1CCN(C(=O)c2ccc3c(=O)n(Cc4ccc(Cl)cc4)c(=S)[nH]c3c2)CC1	.	-33	.	1.9	1	2	0.0063	0.015*	0.032	0.013*	?	0.016*
O=C(/C=C/c1ccccc1)C1=C(O)C(=O)N(CCO)C1c1ccc2c(c1)OCO2 (stereo unspecified)	0.92	9	-21	.	3	0	.	.	.	.	.	.
O=C(NC(=S)Nc1ccccc1N1CCCC1)c1ccco1	134*	-2	4	.	.	-1	0.042*	0.11*	0.056*	0.072*	0.068*	0.062*
CCN1/C(=C/c2ccc3cccc(C)c3[n+]2CC)Sc2ccccc21	.	-22	.	.	1	-2	.	.	.	.	.	.
O=C(Cn1cnc2c(nnn2-c2ccccc2)c1=O)NCCc1ccccc1	-4.3*	1	-17	.	2	0	0.007	0.0051	0.023*	0.0073	0.014*	0.01
O=C(N/N=C\c1ccccn1)c1ccccc1O	5.4*	-2	-12	.	2	1	0.019	0.013*	?	0.015*	0.022*	0.017*
Cn1c(-c2sccc2OCc2ccc(Cl)cc2Cl)n[nH]c1=S	5.2*	-10	4	-0.11	6	1	0.0065	0.013*	0.026	0.012*	0.017	0.012*
O=[N+]([O-])c1ccc(/C=N/NC(=S)Nc2ccccc2C(F)(F)F)o1	21*	-2	4	1.1	0	1	0.0072	0.046*	0.051*	0.027*	0.054*	0.021*
O=Nc1c(O)n(Cc2ccccc2)c2ccccc12	-0.35	-5	0	.	.	2	.	.	.	.	.	.
Cc1cc(NC(=O)CSc2nc3ccccc3c(=O)n2Cc2ccc(F)cc2)no1	3.5*	4	26	1	5	0	0.011	0.019*	0.035	?	?	?
Cc1cc(=O)[nH]c2ccc(Cl)cc12	.	-14	.	1.1	-1	2	0.0098	0.0052	0.037	0.0044	0.021	0.011
CC(C)CCN1CCN(Cc2ccc(C#CCCO)cc2)CC1CCO (stereo unspecified)	5.3*	-9	-28	.	1	0	0.017	0.0043	0.032	0.0081	0.018	0.01
O=C(CSc1nc2ccccc2c(=O)n1Cc1ccc(F)cc1)NCc1cccs1	27*	-17	-6	.	7	1	0.0066	0.031*	0.05*	0.035*	0.038*	0.036*
CC(C)C(NC(=O)CSCc1ccc([N+](=O)[O-])cc1)C(C)C	-0.47	4	13	.	0	-5	.	.	.	.	.	.
COc1cccc(Oc2cn[nH]c2-c2ccc(OC)cc2O)c1	.	1	-8	0.85	-2	0	.	.	.	.	.	.
O=C(NCCc1cn2ccccc2n1)c1cc(COc2c(F)cccc2F)on1	-4*	-8	12	.	2	0	?	?	?	0.0079	0.016*	0.0097
CCOc1ccc(N2C(=O)C3Sc4[nH]c(=O)sc4C(/C=C/c4ccccc4)C3C2=O)cc1 (stereo unspecified)	-5.6*	-10	-11	-0.43	5	1	0.0067	?	0.019*	0.0083	0.015*	0.011
O=C(CNc1n[nH]c(=O)[nH]c1=O)N/N=C/c1ccccc1	-0.78	-2	-9	-0.9	.	1	.	.	.	.	.	.
CC(C)(C)C(=O)NC(=S)NNC(=O)C(c1ccccc1)c1ccccc1	5.8*	-9	9	-2	6	1	0.011	0.023*	0.041	?	0.03*	0.013
O=C(Cn1cnc2c(nnn2Cc2ccccc2)c1=O)c1ccc(Cl)cc1	-4.1*	4	-11	.	3	0	0.01	?	?	0.008	0.018*	0.011
O=C(Nc1ccc(-c2csc(Nc3cccc(C(F)(F)F)c3)n2)cc1)c1cc([N+](=O)[O-])cc(C(F)(F)F)c1	0.41	.	.	.	.	.	.	.	.	.	.	.
